PubChem BioAssay (NCI)
This is part of a sample that, as a whole, favours compounds with a hit. Of some 83,000 tested, about 20% had one in any assay.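 Percent growth is the endpoint: 0 to 100 indicates growth inhibition (40 means 60% inhibition), 0 means no net growth, and negative values indicate cell death.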 Values without a mark were called inactive. Active and inactive are the calls of the source. How the source made its calls: active means growth percent below 10; inactive means the rest.

Key:
Assay in all cases: NCI-60 one-dose screen, 48 h (100 = growth as untreated, 0 = no growth, -100 = all killed)
DU-145 prostate = details: 10 µM unless noted
K-562 leukemia = details: 10 µM unless noted
MALME-3M melanoma = details: 10 µM unless noted
RXF 393 renal = details: 10 µM unless noted
SF-268 CNS = details: 10 µM unless noted
SF-295 CNS = details: 10 µM unless noted
SF-539 CNS = details: 10 µM unless noted
UACC-257 melanoma = details: 10 µM unless noted
HCT-15 colon = details: 10 µM unless noted
HT29 colon = details: 10 µM unless noted
SNB-75 CNS = details: 10 µM unless noted
SNB-19 CNS = details: 10 µM unless noted
U251 CNS = details: 10 µM unless noted
PC-3 prostate = details: 10 µM unless noted
SK-MEL-5 melanoma = details: 10 µM unless noted
UACC-62 melanoma = details: 10 µM unless noted
LOX IMVI melanoma = details: 10 µM
SK-MEL-28 melanoma = details: 10 µM unless noted
M14 melanoma = details: 10 µM unless noted
MDA-MB-231 breast = details: 10 µM unless noted

SMILES	growth (DU-145 prostate)	growth (K-562 leukemia)	growth (MALME-3M melanoma)	growth (RXF 393 renal)	growth (SF-268 CNS)	growth (SF-295 CNS)	growth (SF-539 CNS)	growth (UACC-257 melanoma)	growth (HCT-15 colon)	growth (HT29 colon)	growth (SNB-75 CNS)	growth (SNB-19 CNS)	growth (U251 CNS)	growth (PC-3 prostate)	growth (SK-MEL-5 melanoma)	growth (UACC-62 melanoma)	growth (LOX IMVI melanoma)	growth (SK-MEL-28 melanoma)	growth (M14 melanoma)	growth (MDA-MB-231 breast)
CC(C)(C)CC(C)(C)c1ccc(OCCOCCSC(=N)N)cc1	53.8%	3.14% (active)	-60.8% (active)	-36.3% (active)	69%	36.9%	64.3%	73%	0.972% (active)	-7.31% (active)	74.8%	73.6%	35.9%	42.6%	-70.2% (active)	75.7%	-81% (active)	-57.1% (active)		
CCCOC(=O)c1nc(N(CC2CCCCC2)C(=O)NC)sc1/N=C/c1ccccc1	44.7%	2.2% (active)	12.4%	-8.78% (active)	32%	15.1%	-27.9% (active)	37.5%	-70.3% (active)	-37.7% (active)	-11.1% (active)	24.5%	5.96% (active)	25.3%	-11.9% (active)	4.74% (active)		35%	6.82% (active)	
CC(=O)c1ccc2c(c1)CCc1ccccc1-2	115%	115%		97.4%	101%	94.2%	96.8%	98.2%	93.9%	102%	87.1%	103%	95.6%	100%	99.6%	109%	113%	101%	107%	109%
Clc1ccc(Cc2nc3ccccc3s2)cc1	98.6%	98.1%		112%	88.5%	91.5%	106%	97.7%	88%	118%	83.9%	121%	79.4%	63%	96.9%	87.7%	74.3%	112%	98.2%	74%
CCOC(=O)C1=NN(c2ccccc2)C(=O)/C1=C\N1C(=O)/C(=C/c2cccc(O)c2)SC1=S	96.8%	100%		101%	91.7%	104%	107%	98.3%	109%	111%	97.2%	94.4%	89%	88%	95%	91.9%	88%	111%	89.6%	87.6%
COc1ccc(C(OCC2OC(n3ccc(NC(=O)c4ccccc4)nc3=O)C(O)C2O)(c2ccccc2)c2ccccc2)cc1 (stereo unspecified)	52.4%	32.7%		31%	54.2%	41.7%	42.9%	64.3%	20.6%	8.51% (active)	34.1%	54.7%	33.1%	22.9%	24.2%	43.9%	46.6%	55.9%	40.2%	58.2%
COc1ccc(/C=C2/C(=O)ON=C2C)cc1	109%	100%		102%	104%	110%	107%	100%	112%	99.2%	106%	106%	98.6%	97.6%	103%	90.3%	99.4%	106%	109%	96.8%
CC(=O)OC1CC2CCC1(C)C2(C)C (stereo unspecified)	110%		98.7%	114%	104%	94.5%	104%	99.6%	98.9%	96%	93.5%	103%	103%	93.2%	106%	92.6%	101%	105%	106%	101%
N#Cc1c2ccccc2nc2ccccc12	112%	106%			105%	98.7%		95.2%		110%	97.8%	92.1%	94.9%	91%	94.8%		101%	132%	120%	99.4%
CCCCCC[C@@H](O)C/C=C\CCCCCCCC(=O)OCCOC	116%	137%		110%	106%	131%	106%	100%	103%	101%	90%	97.8%	105%	90.4%	96.2%	90.6%	86%	105%		90%
CCN(CC)c1ccc(/C=C\C(=O)c2ccc(NC(C)=O)cc2)cc1	60.1%		117%	79.4%	83.6%	35.6%	67.3%	78.3%	45.6%	39.5%	-0.746% (active)	61.5%	41.9%	71.9%	97.4%	78.5%	74.1%	82%		65.7%
O=C1c2ccccc2Cc2cccc(Cl)c21		91.5%	94.2%	89.7%	93%	90.9%	98.1%	104%	97.4%	87.7%	117%	100%	101%	92.9%	96.2%	98.9%	93.9%	101%	111%	95.4%
Cc1ccccc1NC(=O)Cc1csc2[n+]1C(=O)/C(=C/c1ccc([N+](=O)[O-])cc1)S2		88.3%	99.3%	111%	95.9%	99.7%	104%	104%	100%	113%	80.9%	102%	92.2%	85.9%	94.3%	88.2%	86.6%	95.8%	85.8%	97.7%
CC1(C)N=c2cc3c(cc2N1c1ccc(Cl)cc1)=Nc1ccccc1N3c1ccc(Cl)cc1		-18.7% (active)	79.4%		49.6%	31.7%	79.7%	40.5%	33.2%	60.4%	1.77% (active)	66.5%	39.3%	7.55% (active)	37.8%	69.1%	40.5%	86.6%		83.3%
CCCCCCCCCCCCCCCCSC(=NCC)NCC	36%	-59.8% (active)		6.55% (active)	39.5%		32.8%	-12.4% (active)	-36% (active)	-61.4% (active)	53.3%	55.3%	4.98% (active)	-42% (active)	-38% (active)	-8.15% (active)	-91.1% (active)	43%	-49.8% (active)	-18.4% (active)
O/N=C1\c2ccccc2-c2ccc(F)cc21		99.1%	114%	111%		117%	97%	110%	74.6%		91.1%	101%	106%	89.1%	99.1%	93.8%	96.6%	111%		88.2%
CCOC(=O)c1[nH]c(C#N)c(C(=O)OCC)c1C	106%		109%	90.5%	111%	89.3%	104%	104%	92.2%	103%	96.9%	106%	99.1%	102%	102%	91.2%	107%	112%	109%	102%
CC1=CC(=NC(=O)CBr)C=C/C1=N\S(=O)(=O)c1ccccc1	76.8%		21.9%	82.4%	64.8%		91.6%		36.6%	39.9%	67.6%	98.2%	67.3%	77.5%	57.1%	66.7%	9.2% (active)	73.1%	72.8%	67.5%
